Vif inh: HIV Vif self-association inhibitors, primary screen, imaging, HEK293T, single point; inhibition, % at 7.49 µM; AID 602346, 2012; HEK293T cells, Vif self-association by quenched fluorescence, 24 h; 0.35% of 340,000 active; in the data active = inhibition above about 50%, passing the limit was not always enough; inconclusive = no clear call, values can overlap the other calls; inactive = below about 31%
esBAF inh: Bmi1 luciferase reporter increase in mESCs, primary screen, esBAF inhibitor project, mouse ES cells, Bmi1 luciferase knock-in, single point; 24 h; 100% = twice the neutral-well signal; 2% of 350,000 active; AID 602393, 2012; reporter increase, % at 12.5 µM; in the data active = activation above about 40%; inconclusive = no clear call, values can overlap the other calls;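 also: 0% = median of the plate's neutral control wells and 100% = double that signal; a rise in the Bmi1 reporter signal indicates esBAF inhibition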
Glyco luc inh: increase of ERlucT glycosylation luciferase signal, primary screen, N-linked glycosylation inhibitor project, D54 ERlucT cells, luminescence, set 2 | D54 ERlucT glycosylation luciferase reporter, 24 h; percent of 100 nM tunicamycin response | reporter increase, % at 12.5 µM | 0.23% of 360,000 active;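 active = mean luciferase reporter signal, scaled so untreated is 0 and the glycosylation-blocking control 100, at or above a set limit in every replicate; inconclusive = mean reaches the limit but not every replicate does; inactive = mean below the limit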;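 also: luciferase carries N-glycosylation sites so blocking glycosylation raises the light; 0% = median of neutral control wells and 100% = median of 100 nM tunicamycin wells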
Wnt act: Wnt/beta-catenin pathway activators, primary screen, cell-based, plate reader, single point | Wnt/beta-catenin reporter cell assay, activator | activation, % at 9.35 µM | 1.2% of 300,000 active; in the data active = activation above about 30%, passing the limit was not always enough; inconclusive = no clear call, values can overlap the other calls;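 also: 0% = neutral control wells and 100% = positive control wells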
MITF act: activators of MITF-driven TRPM1 promoter reporter, primary screen, cell-based, SK-MEL-5, luciferase, single point. SK-MEL-5 TRPM1-promoter luciferase, 24 h; % of positive control, neutral wells = 0. activation, % at 12.5 µM. 0.75% of 300,000 active. AID 588334, 2011;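 active = mean activation of at least 80% with every replicate also reaching 80%; inconclusive = mean reaches 80% but some replicate falls short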;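 also: 0% = neutral control wells and 100% = parthenolide positive control wells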
PfHsp90 yeast 2: growth inhibition of PfHsp90-expressing yeast, primary screen, antimalarial PfHsp90 inhibitor project, S. cerevisiae, BacTiter-Glo luminescence, single point, set 2. BacTiter-Glo ATP, 48 h; yeast lacking PDR1 and PDR3 efflux regulators. inhibition, % at 9.4 µM. 0.32% of 310,000 active. AID 504621, 2011;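 active = every replicate shows inhibition above about 80%, whatever the replicate mean, limit read from the data; inconclusive = mean inhibition reaches the set limit but some replicate falls short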;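 also: 0% = DMSO neutral controls and 100% = 20 µM radicicol positive controls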
* = called active by the depositor; ? = inconclusive; / = not tested or not shown. Rows were chosen to be rich in hits. Some 3% of all compounds tested hit in one or more screens of this group.

SMILES	Vif inh	esBAF inh	Glyco luc inh	Wnt act	MITF act	PfHsp90 yeast 2
COc1ccc(C(=O)Nc2cccc(-c3ccc(N4CCOCC4)nn3)c2)cc1	3.8	44.8*	-5.0	19.2	89.8*	/
Nc1ccc(-c2nc3cc([N+](=O)[O-])ccc3o2)cc1	2.2	0.5	-8.8	44.4*	41.4	-62.1
C[C@@H]1CCCCO[C@@H](CN(C)S(=O)(=O)c2cn(C)cn2)[C@H](C)CN([C@@H](C)CO)C(=O)c2cc(NC(=O)Nc3ccc4c(c3)OCO4)ccc2O1	/	30.5	/	/	/	/
Cc1cnc(NC(=O)COc2ccccc2)s1	-5.9	22.3	-4.2	58.5*	/	/
COC(=O)Nc1nnc(/C=C/c2ccc(OC)cc2)s1	-2.4	/	-0.1	8.8	47.4	5.2
O=C(O)c1cccc2c1Cc1cc(Cl)ccc1-2	2.0	21.2	3.3	0.0	-0.9	107.2*
COc1cc(O)c2c(=O)c3c(O[C@H]4O[C@@H](CO)[C@H](O)[C@@H](O)[C@@H]4O)ccc(O)c3oc2c1	3.0	-4.1	5.1	3.8	-3.6	5.6
O=C(OCC(=O)N1CCCc2ccccc21)c1ccccc1[N+](=O)[O-]	-11.6	110.6*	2.5	-2.3	83.6*	0.4
COc1ccccc1CC(=O)Nc1ccc(-c2noc(COc3ccc(Br)cc3)n2)cc1	16.8	/	-3.5	/	/	-8.7
O=S(=O)(c1cccs1)N1CCCCN2[C@H](CO)[C@H](c3ccc(C4=CCCC4)cc3)[C@H]2C1	/	-9.5	/	/	/	/
Cn1c(-c2ccc(F)cc2)cnc1SCC(=O)N1CCCCC1	-4.8	-9.1	-15.6	34.9*	/	/
Cc1ccc(CNc2ncnc(N)c2[N+](=O)[O-])cc1	-0.1	/	-10.4	-0.9	22.1	-18.2
COc1ccccc1OCC(=O)Nc1sc2c(c1C(N)=O)CCC2	-0.7	76.8*	1.2	-2.0	88.8*	-7.7
CCOc1ccc(OCc2ccc(C(=O)NCc3ccncc3)o2)cc1	-2.0	10.0	1.2	/	9.7	11.4
O=[N+]([O-])c1cccc(SSc2cccc([N+](=O)[O-])c2)c1	-0.8	-0.5	-0.1	4.1	-11.9	110.0*
CCC(=O)Nc1ccc2c(c1)C(=O)N(C)C[C@@H](OC)[C@@H](C)CN(C(=O)c1ccc(F)cc1)[C@H](C)CO2	/	3.4	/	/	/	/
C/C(=N\NC(=O)c1ccc(CN2CCOCC2)cc1)c1ccc(NC(=O)c2ccccc2)cc1	16.8	65.6*	-1.7	9.9	38.6	-27.9
CCN(CC)CCn1c2ccccc2c2nc3ccc([N+](=O)[O-])cc3cc21	-1.1	/	70.2*	14.5	/	9.0
CN1CCCC1CCNc1ccc2c(=O)c3ccccc3oc2c1 (stereo not given)	2.1	31.7	9.0	19.2	89.3*	9.0
O=C(Nc1ccccc1Cl)c1ccccc1Cl	3.4	14.0	-0.5	-0.4	31.7	-14.4
O=C1c2cccc3c([N+](=O)[O-])ccc(c23)C(=O)N1c1nccs1	67.0*	-17.2	-3.0	/	-58.7	/
O=C(NN=C1CCCC1)c1ccc(Cl)cc1	12.9	-0.1	0.7	-1.6	0.5	23.6
O=C(CCc1ccccc1)Nc1ccc(F)cc1F	3.9	65.7*	-0.7	13.0	54.6	18.5
Cc1cc(C)n2nc(-c3ccc(F)cc3)cc2n1	/	54.5*	-2.7	2.3	/	/
O=C(Nc1ccccc1)c1ccccc1OCc1ccc(S(=O)(=O)N2CCOCC2)cc1	4.7	/	-4.6	-1.0	8.5	-19.1
SMILES	Vif inh	esBAF inh	Glyco luc inh	Wnt act	MITF act	PfHsp90 yeast 2
Cc1ccc(Sc2cc(C)nc(-c3ccccn3)n2)cc1	-1.1	/	-2.2	33.0*	/	-13.1
CCn1c(C)nnc1SCC(=O)Nc1nccs1	10.2	-8.9	1.3	-0.1	-3.6	4.4
COc1cccc(S(=O)(=O)N[C@@H]2CC[C@@H](CCNC(=O)Nc3cc(F)ccc3F)O[C@H]2CO)c1	/	15.0	/	/	/	/
CCc1ccc(OCc2ccc(C(=O)OC)o2)cc1	9.3	?	-3.3	30.6*	88.8*	-10.2
O=C(NC1CCCC1)C(c1ccccn1)N(C(=O)c1csnn1)c1ccccc1 (stereo not given)	15.2	0.7	4.9	-4.0	-1.4	15.6
Cc1ccc(-c2nc(N)sc2CC(=O)OCC(=O)N2C(C)CCCC2C)cc1 (stereo not given)	-18.3	12.2	-1.0	-2.1	-7.8	0.7
O=C(NC(=S)Nc1ccc(N2CCCCC2)cc1)c1ccco1	-11.9	31.5	-5.9	27.9	110.1*	5.1
COc1cc(-c2cc(=O)c3c(O)c(OC)c(OC)c(O)c3o2)ccc1O	62.4*	6.8	0.2	0.6	-24.0	3.2
Cc1ccc2nc3ccc(N4CCCC4)nn3c(=O)c2c1	3.9	38.9	2.5	/	93.7*	4.7
COC(=O)c1ccccc1NC(=O)c1noc2c1CCCC2	-2.6	-4.4	2.8	/	-2.6	-7.7
CS(=O)(=O)Nc1ccccc1NS(C)(=O)=O	2.8	/	1.1	1.9	/	/
CCCn1c(C)cc(C(=O)CN2C(=O)c3ccccc3C2=O)c1C	9.4	/	-12.0	43.1*	8.3	7.1
CCOC(=O)c1sc(NC(=O)c2sccc2C)cc1C	-2.8	5.1	-11.2	58.7*	/	20.6
O=C(CCl)N1c2ccccc2Oc2ccc3ccccc3c21	7.7	50.1*	-17.5	7.5	-86.6	/
Cc1cc(C(=O)CN2C(=O)NC(CC(C)C)C2=O)c(C)n1C1CC1 (stereo not given)	11.2	43.1*	1.1	5.1	29.3	/
COc1ccccc1C(=O)Nc1nnc(SCC(=O)NC2CCCC2)s1	7.6	-4.6	-10.6	/	91.1*	-3.7
CC(=O)NC1(C2CCCCC2=O)CCCCC1 (stereo not given)	1.4	/	1.4	/	1.2	-5.2
COc1ccc(C(=O)N2CCc3ccc(NC(=O)c4ccccn4)cc3C2)cc1F	-2.4	52.4*	-1.7	14.2	45.4	9.8
CCCC(=O)Nc1ccc2c(c1)C(=O)N(C)[C@H]1CC[C@H](CC(=O)NCc3cccc(F)c3)O[C@@H]1CO2	/	-1.9	/	/	/	/
NC(=O)CC(NC(=O)Cc1ccc(Br)cc1)c1ccc(NCC2CC2)c([N+](=O)[O-])c1 (stereo not given)	11.5	-9.0	44.9*	-7.9	40.7	1.9
Nc1nc(Cl)cc(-c2ccccc2)n1	-1.8	/	1.7	0.7	-10.8	10.8
COc1ccc(NC(=O)c2cc3ccccc3o2)cc1OC	0.5	?	-0.6	8.0	35.2	-4.7
CCc1ccc(OCC(=O)N2CCc3ccccc32)cc1	-7.2	47.1*	-2.2	28.2	61.5	5.8
COc1ccc(C2NS(=O)(=O)N=C2N)cc1 (stereo not given)	-4.6	/	1.1	-1.6	21.1	18.0
CN(C)S(=O)(=O)c1ccc2oc(SCC(=O)c3c(N)n(C4CC4)c(=O)[nH]c3=O)nc2c1	-4.1	0.4	-1.4	-4.7	20.3	-3.1
Cn1c(-c2cc3ccccc3oc2=O)nc2ccccc21	-7.0	/	0.3	24.9	77.5	4.2
Cc1ccc2nc(-c3cccc(S(=O)(=O)N(C)C)c3)cn2c1	-9.6	82.9*	-0.4	/	?	-7.7

Screens from PubChem.
